outcome, Potency and max response data for 10 compounds are collected here from PubChem BioAssay (Tox21).

Where “and” joins values, the source holds several entries; their conditions need not be identical. Equal entries are not always repeated. Records with an inconclusive call do not appear. Some structures have more than one record in an assay (separate samples or runs), and their calls can disagree. Calls of active or inactive are those of the source. The call rests on the fitted dose curve; in most records, active means well fitted curve in the direction sought with a large enough effect in the repeat runs; inconclusive means weak or mixed curves; inactive means no such curve, though single readings can be large; an effect the other way counts as inactive or inconclusive.

Assay [1] in a line: qHTS RealTime-Glo MT Cell Viability Assay in HepG2 cells - 40 hour (AID 1224870). Further: nearly all actives have a fitted effect of over 50% in size. The essentials:
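HepG2 cells mixed with RealTime-Glo MT reagents (NanoLuc plus cell-permeant prosubstrate) were seeded at 600 cells/well, incubated 5 h at 37 C/5% CO2, then pinned with compounds in DMSO; nonlytic luminescence tracked viability during 40 h treatment.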
For orientation: In qHTS, concentration-response curves come from the screen itself.

Assay [2] can be described thus: A CellTox Green Cytotoxicity Assay to monitor cytotoxicity in HEK293 cells - 40 hour (AID 1224871). Further: nearly all actives have a fitted effect of over 45% in size. Further: potency means the concentration at half of the fitted maximal effect. Summed up:
(§1)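 Tox21 screen in HEK293: membrane-impermeant cyanine dye fluoresces on binding dead-cell DNA; compound pinned 5 h post-seeding, plates held at 37 C, signal read repeatedly through 40 h.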

The nature of assay [3]: qHTS RealTime-Glo MT Cell Viability Assay in HEK293 cells - 16 hour (AID 1224872). Further: nearly all actives have a fitted effect of over 50% in size. Further: potency means the concentration at half of the fitted maximal effect. The essentials:
(§2)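 Luminescence generated by NanoLuc from substrate produced by living HEK293 cells served as the viability signal. Each value reflects the reading at its stated time point during continuous 40 h compound exposure at 37 C.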

A short description of assay [4]: qHTS RealTime-Glo MT Cell Viability Assay in HEK293 cells - 40 hour (AID 1224874). Further: nearly all actives have a fitted effect of over 50% in size. Further: potency means the concentration at half of the fitted maximal effect. The following applies: RealTime-Glo luminescence; max response: stronger effect = lower value. Summed up:
(§3)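 HEK293 + NanoLuc + prosubstrate, 600 cells/well; 5 h, 37 C/5% CO2; compound 23 nL in DMSO by pintool; 37 C; luminescence read at 0, 8, 16, 24, 32 and 40 h time points.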

Assay [5] in a line: A CellTox Green Cytotoxicity Assay to monitor cytotoxicity in HEK293 cells - 24 hour (AID 1224875). Further: series mostly up to about 77 µM; nearly all actives have a fitted effect of over 45% in size. The essentials:
as §1

The nature of assay [6]: A CellTox Green Cytotoxicity Assay to monitor cytotoxicity in HepG2 cells - 16 hour (AID 1224876). Further: nearly all actives have a fitted effect of over 45% in size. The essentials:
(§4)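 Measurements at 0, 8, 16, 24, 32 and 40 h of treatment captured CellTox Green fluorescence in HepG2 cells that had been co-plated with reagent and preincubated 5 h at 37 C/5% CO2.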

Assay [7] in a line: qHTS RealTime-Glo MT Cell Viability Assay in HepG2 cells - 32 hour (AID 1224877). Further: nearly all actives have a fitted effect of over 55% in size. The essentials:
(§5)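 Tox21 10K library screened in qHTS format on HepG2 cells carrying RealTime-Glo reagents. Compounds were added after a 5 h preincubation, and the luminescent signal from continuous culture was measured repeatedly during 40 h treatment.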

A short description of assay [8]: A CellTox Green Cytotoxicity Assay to monitor cytotoxicity in HepG2 cells - 24 hour (AID 1224878). Further: nearly all actives have a fitted effect of over 45% in size. Further: potency means the concentration at half of the fitted maximal effect. The essentials: as §4
Assay [9] is described as follows: A CellTox Green Cytotoxicity Assay to monitor cytotoxicity in HepG2 cells - 40 hour (AID 1224879). Further: nearly all actives have a fitted effect of over 40% in size. Further: potency means the concentration at half of the fitted maximal effect. The essentials:
as §4

Assay [10] in a line: qHTS RealTime-Glo MT Cell Viability Assay in HEK293 cells - 0 hour (AID 1224880). The essentials: as §3
A short description of assay [11]: A CellTox Green Cytotoxicity Assay to monitor cytotoxicity in HepG2 cells - 0 hour (AID 1224882). Further: nearly all actives have a fitted effect of over 35% in size. Further: potency means the concentration at half of the fitted maximal effect. Summed up: as §4
Assay [12] is described as follows: A CellTox Green Cytotoxicity Assay to monitor cytotoxicity in HepG2 cells - 32 hour (AID 1224883). Further: nearly all actives have a fitted effect of over 50% in size. Further: potency means the concentration at half of the fitted maximal effect. Summed up:
as §4

The nature of assay [13]: A CellTox Green Cytotoxicity Assay to monitor cytotoxicity in HEK293 cells - 8 hour (AID 1224884). Further: nearly all actives have a fitted effect of over 35% in size. The essentials:
as §1

A short description of assay [14]: qHTS RealTime-Glo MT Cell Viability Assay in HepG2 cells - 16 hour (AID 1224885). Further: nearly all actives have a fitted effect of over 50% in size. The essentials:
as §5

The nature of assay [15]: qHTS RealTime-Glo MT Cell Viability Assay in HEK293 cells - 24 hour (AID 1224886). Further: nearly all actives have a fitted effect of over 50% in size. Further: potency means the concentration at half of the fitted maximal effect. Summed up: as §2
Assay [16] is described as follows: qHTS RealTime-Glo MT Cell Viability Assay in HEK293 cells - 8 hour (AID 1224887). Further: nearly all actives have a fitted effect of over 50% in size. Further: potency means the concentration at half of the fitted maximal effect. Summed up: as §3
Assay [17] can be described thus: A CellTox Green Cytotoxicity Assay to monitor cytotoxicity in HEK293 cells - 16 hour (AID 1224888). Further: nearly all actives have a fitted effect of over 35% in size. The essentials:
as §1

Assay [18] is described as follows: qHTS RealTime-Glo MT Cell Viability Assay in HepG2 cells - 0 hour (AID 1224889). Further: nearly all actives have a fitted effect of over 50% in size. Summed up: as §5
A short description of assay [19]: A CellTox Green Cytotoxicity Assay to monitor cytotoxicity in HEK293 cells - 32 hour (AID 1224881). Further: nearly all actives have a fitted effect of over 40% in size. Further: potency means the concentration at half of the fitted maximal effect. Summed up:
as §1
On the % scale 0 is the no-effect control and ±100 the full control effect.

In the case of `CCCCCCCCCCCCCC(=O)OC(C)C`, the call in [1] and in assay [7] was inactive. For the same compound, the Potency result in assay [2], in [5], in [6], in [8], in [9] and in assay [10] was “inactive” in each case. Further, the Potency entry in [11], in assay [12], in [13], in assay [14], in assay [17] and in assay [18] was “inactive” in each case. The Potency entry in assay [3] was “inactive and 4.36 µM (active)”; in [4], 2.75 µM (active); in assay [15] it was “inactive and 3.47 µM (active)”; in [16], “inactive and 9.77 µM (active)”. Besides, in assay [4], the max response was 1.2% (inactive) and -0.28% (inactive).
As for `Nc1ccc(N=Nc2ccccc2)c(N)n1`, the call in assay [1] and in [7] was inactive. For the same compound, the Potency result in assay [2], in [6], in assay [11], in [13], in [14] and in assay [17] was “inactive” in each case. In assay [18], the Potency result is “inactive”. Moreover, the Potency in assay [4] was 24.7 µM (active) and 24.5 µM (active); in assay [8], 34.9 µM (active) and 17.4 µM (active); in assay [9], 34.9 µM (active) and 17.4 µM (active) and 26.8 µM (active); in assay [12] it was 31.1 µM (active) and 17.4 µM (active).
For `c1ccc2[nH]c(-c3cscn3)nc2c1`, the outcome in assay [1] and in assay [7] was inactive. Also, the Potency result in assay [2], in assay [5], in assay [6], in [8], in assay [9] and in assay [10] was “inactive” throughout. Further, the Potency entry in assay [11], in assay [12], in assay [13], in assay [14], in [16] and in [17] was “inactive” in each case. Besides, the Potency result in [18] is “inactive”. In assay [4], the max response was -21.8% (inactive).
On to `CCCCCCCC(=O)OCC(O)CO` (centres undefined), for which the outcome in [1] and in [7] was inactive. For the same compound, the Potency result in assay [2], in assay [3], in assay [6], in assay [8], in [9] and in [10] was “inactive” throughout. Moreover, the Potency result in assay [12], in [13], in assay [14], in [16], in assay [17] and in [18] was “inactive” each time. Moreover, the max response in [4] is 11.2% (inactive) and -0.735% (inactive). In assay [11], the Potency entry was “inactive and 26.8 µM (active)”.
Consider `O=C(O)CCCCC1CCSS1` (centres undefined), for which the result in [1] and in assay [7] was inactive. Further, the Potency entry in assay [2], in assay [3], in [6], in assay [8], in [9] and in [10] was “inactive” each time. For the same compound, the Potency result in [19], in assay [11], in assay [12], in assay [13], in assay [14] and in assay [15] was “inactive” throughout. The Potency result in assay [16], in assay [17] and in [18] was “inactive” in each case. Further, the max response in [4] is 9.73% (inactive) and 12.3% (inactive) and 7.95% (inactive).
`O=C1CCCCCN1`: the result in [1] and in assay [7] was inactive. Also, the Potency result in [2], in assay [3], in assay [5], in [6], in assay [8] and in assay [9] was “inactive” each time. Moreover, the Potency entry in assay [19], in assay [11], in assay [12], in assay [13], in [14] and in assay [15] was “inactive” throughout. The Potency entry in [16], in assay [17] and in assay [18] was “inactive” throughout. The max response in assay [4] was -1.34% (inactive) and -3.41% (inactive).
Turning to `CCOC(=O)C(C)(C)Oc1ccc(Cl)cc1`, the compound was classed as inactive in assay [1] and in [7]. Also, the Potency entry in [2], in assay [3], in assay [5], in assay [6], in assay [8] and in assay [9] was “inactive” each time. Also, the Potency entry in assay [19], in [11], in assay [12], in assay [13], in [14] and in assay [16] was “inactive” throughout. Besides, the Potency entry in [17] and in [18] was “inactive” in each case. The max response in assay [4] is 0.886% (inactive) and 6.32% (inactive) and -3.11% (inactive).
On to `C[C@]12CC[C@@H]3c4ccc(O)cc4CC[C@H]3[C@@H]1CCC2=O`, for which the compound was called inactive in [1] and in assay [7]. The Potency in [2] is 49 µM (active) and inactive; in assay [19] it was 49 µM (active) and inactive. Besides, the Potency result in [3], in assay [6], in [8], in assay [9], in [10] and in [11] was “inactive” in each case. Besides, the Potency result in assay [12], in assay [13], in assay [14], in [15], in [16] and in assay [17] was “inactive” each time. In assay [18], the Potency entry is “inactive”.
For `COC(=O)c1ccc(O)cc1`, the Potency result in assay [2], in assay [6], in [8], in assay [9], in [19] and in [11] was “inactive” throughout. Also, the Potency result in assay [12], in assay [13] and in assay [17] was “inactive” throughout.
As to `CCCCCCCCOc1ccc(C(=O)c2ccccc2)c(O)c1`, the compound was called inactive in assay [1] and in [7]. Moreover, the Potency entry in assay [2], in [3], in assay [6], in [8], in [9] and in assay [11] was “inactive” throughout. The Potency entry in assay [12], in assay [13], in [14], in [15], in [16] and in assay [17] was “inactive” in each case. Also, the Potency result in [18] is “inactive”. Besides, the max response in assay [4] was -20.9% (inactive) and 7.71% (inactive) and 4.9% (inactive).
